Laboratory results from the supplement of paper PMC11732987, “Enantioselective OTUD7B fragment discovery through chemoproteomics screening and high-throughput optimisation” (Communications Chemistry, 2025).

Experiments:
Assay in all cases: log2 ratio of Biotin-Ahx-Ub-VS probe labelling (fragment/DMSO); higher = less target engagement (more negative = stronger competition), active = hit call of the paper (q ≤ 0.05, log2 ratio ≤ -1)
Details in all cases: compound concentration: 200 uM; treatment time: 3 h
USP34 = USP34 (UniProt Q70CQ2)
Summary of the method: (§1)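 Each value is an average log2 ratio of fragment to vehicle, tested by unpaired t-test. The underlying Spectronaut label-free quantities were global-median-normalised, and only proteins with ≥2 unique peptides were included. Triplicate HEK293T lysate samples (495 µg) were exposed to fragment at 200 µM or vehicle for 3 h, then to Biotin-Ahx-Ub-VS at 0.5 µM final for 1 h, before NeutrAvidin enrichment of labelled DUBs, LysC and trypsin digestion, and diaPASEF LC-MS/MS.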

USP36 = target: T1, USP36 (UniProt Q9P275)
T1 sequence (whole entry): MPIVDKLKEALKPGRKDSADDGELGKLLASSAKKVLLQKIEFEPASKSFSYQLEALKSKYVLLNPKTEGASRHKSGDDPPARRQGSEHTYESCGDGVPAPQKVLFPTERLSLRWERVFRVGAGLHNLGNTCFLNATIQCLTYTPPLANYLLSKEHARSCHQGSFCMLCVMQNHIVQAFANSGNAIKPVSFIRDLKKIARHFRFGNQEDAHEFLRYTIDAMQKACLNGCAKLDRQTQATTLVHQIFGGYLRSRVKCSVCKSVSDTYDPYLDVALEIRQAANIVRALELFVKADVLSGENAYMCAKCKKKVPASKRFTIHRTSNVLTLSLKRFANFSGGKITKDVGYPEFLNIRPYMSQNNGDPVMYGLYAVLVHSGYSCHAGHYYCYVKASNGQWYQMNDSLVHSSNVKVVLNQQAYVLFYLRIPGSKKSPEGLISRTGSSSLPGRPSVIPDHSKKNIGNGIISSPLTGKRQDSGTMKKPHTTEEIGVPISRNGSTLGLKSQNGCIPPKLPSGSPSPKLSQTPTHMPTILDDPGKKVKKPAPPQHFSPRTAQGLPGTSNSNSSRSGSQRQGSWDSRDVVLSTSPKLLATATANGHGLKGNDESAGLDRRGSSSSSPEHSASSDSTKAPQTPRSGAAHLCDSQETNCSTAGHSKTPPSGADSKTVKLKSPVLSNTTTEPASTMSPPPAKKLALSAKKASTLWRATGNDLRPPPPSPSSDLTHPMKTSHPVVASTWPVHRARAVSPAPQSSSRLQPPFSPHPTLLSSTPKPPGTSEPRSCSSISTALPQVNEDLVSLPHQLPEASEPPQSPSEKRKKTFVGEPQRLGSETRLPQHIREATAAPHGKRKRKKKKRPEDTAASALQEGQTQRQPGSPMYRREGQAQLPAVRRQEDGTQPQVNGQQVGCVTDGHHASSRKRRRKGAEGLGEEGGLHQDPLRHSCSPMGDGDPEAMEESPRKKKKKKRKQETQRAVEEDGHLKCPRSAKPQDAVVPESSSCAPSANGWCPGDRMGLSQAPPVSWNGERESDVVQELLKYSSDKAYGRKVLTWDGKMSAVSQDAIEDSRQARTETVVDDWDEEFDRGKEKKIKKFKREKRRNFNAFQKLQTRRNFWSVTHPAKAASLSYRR
Summary of the method: as §1

USP38 = target: T2, USP38 (UniProt Q8NB14)
T2 sequence (whole entry): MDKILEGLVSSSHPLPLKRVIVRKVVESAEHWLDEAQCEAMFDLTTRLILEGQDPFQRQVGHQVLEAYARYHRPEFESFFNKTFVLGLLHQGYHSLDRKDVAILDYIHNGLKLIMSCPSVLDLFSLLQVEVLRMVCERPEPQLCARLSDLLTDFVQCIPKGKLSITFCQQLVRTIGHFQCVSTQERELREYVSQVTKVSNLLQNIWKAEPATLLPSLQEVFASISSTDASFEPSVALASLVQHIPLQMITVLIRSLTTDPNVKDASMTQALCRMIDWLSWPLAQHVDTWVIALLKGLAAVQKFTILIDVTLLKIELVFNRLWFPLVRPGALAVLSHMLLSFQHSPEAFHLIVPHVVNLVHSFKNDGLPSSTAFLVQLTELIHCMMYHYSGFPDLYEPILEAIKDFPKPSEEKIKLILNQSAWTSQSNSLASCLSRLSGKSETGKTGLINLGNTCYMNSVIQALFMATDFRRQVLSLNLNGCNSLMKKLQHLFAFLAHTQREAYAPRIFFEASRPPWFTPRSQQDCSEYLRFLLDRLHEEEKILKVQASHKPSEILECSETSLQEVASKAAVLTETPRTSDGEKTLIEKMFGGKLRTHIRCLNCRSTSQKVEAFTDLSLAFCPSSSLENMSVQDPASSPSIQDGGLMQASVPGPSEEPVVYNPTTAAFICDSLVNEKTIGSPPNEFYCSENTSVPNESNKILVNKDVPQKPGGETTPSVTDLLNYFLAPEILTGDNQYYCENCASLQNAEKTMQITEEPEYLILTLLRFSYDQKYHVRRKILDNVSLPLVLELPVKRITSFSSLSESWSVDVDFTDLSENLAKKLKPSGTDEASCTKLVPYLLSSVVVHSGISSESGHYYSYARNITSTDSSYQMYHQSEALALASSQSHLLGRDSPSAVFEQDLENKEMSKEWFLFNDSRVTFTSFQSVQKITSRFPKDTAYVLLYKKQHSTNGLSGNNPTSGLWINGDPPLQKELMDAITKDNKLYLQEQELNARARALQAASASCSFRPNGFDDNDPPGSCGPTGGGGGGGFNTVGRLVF
Summary of the method: as §1

USP39 = target: T3, USP39 (UniProt Q53GS9)
T3 sequence (whole entry): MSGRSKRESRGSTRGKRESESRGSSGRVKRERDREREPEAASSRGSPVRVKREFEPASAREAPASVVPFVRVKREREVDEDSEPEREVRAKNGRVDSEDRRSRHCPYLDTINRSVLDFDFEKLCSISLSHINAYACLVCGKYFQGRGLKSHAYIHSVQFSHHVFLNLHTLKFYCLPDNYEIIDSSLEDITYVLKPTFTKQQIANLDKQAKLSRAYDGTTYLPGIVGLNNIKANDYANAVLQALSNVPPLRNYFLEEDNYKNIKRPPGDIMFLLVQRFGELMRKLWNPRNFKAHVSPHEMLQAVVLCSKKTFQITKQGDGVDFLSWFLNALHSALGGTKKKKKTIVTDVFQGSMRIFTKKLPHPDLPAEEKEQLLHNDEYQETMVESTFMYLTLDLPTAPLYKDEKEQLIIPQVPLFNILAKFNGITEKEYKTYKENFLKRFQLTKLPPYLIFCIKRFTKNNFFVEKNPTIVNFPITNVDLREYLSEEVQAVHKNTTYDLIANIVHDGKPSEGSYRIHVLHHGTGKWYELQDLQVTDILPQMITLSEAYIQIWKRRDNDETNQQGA
Summary of the method: as §1

USP4 = target: T4, USP4 (UniProt Q13107)
T4 sequence (whole entry): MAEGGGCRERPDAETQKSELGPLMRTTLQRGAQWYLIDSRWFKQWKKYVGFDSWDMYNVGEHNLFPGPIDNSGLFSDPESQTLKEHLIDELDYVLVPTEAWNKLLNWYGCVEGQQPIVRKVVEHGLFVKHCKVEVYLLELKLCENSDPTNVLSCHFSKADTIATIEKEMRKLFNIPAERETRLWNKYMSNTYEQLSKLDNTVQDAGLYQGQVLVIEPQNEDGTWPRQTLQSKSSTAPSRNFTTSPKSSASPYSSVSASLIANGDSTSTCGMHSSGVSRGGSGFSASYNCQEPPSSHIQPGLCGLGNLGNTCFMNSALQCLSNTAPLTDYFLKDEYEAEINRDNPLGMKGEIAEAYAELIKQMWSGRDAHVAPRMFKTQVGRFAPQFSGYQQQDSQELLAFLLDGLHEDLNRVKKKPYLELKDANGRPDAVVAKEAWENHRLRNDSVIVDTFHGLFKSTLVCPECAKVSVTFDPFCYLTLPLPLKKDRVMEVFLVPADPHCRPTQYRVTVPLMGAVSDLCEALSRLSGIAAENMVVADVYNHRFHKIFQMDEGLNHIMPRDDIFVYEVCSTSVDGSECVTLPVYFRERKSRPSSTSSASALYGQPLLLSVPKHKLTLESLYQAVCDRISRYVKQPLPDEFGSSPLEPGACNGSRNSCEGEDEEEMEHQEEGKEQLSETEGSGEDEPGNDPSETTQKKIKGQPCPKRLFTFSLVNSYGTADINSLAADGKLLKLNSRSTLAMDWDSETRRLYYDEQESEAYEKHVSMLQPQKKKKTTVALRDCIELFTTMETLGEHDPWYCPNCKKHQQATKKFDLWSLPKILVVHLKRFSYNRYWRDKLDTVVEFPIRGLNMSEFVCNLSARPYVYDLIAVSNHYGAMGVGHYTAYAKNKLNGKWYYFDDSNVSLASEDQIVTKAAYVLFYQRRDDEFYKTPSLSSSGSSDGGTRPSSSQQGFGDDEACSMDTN
Summary of the method: as §1

Measured: log2 ratio of Biotin-Ahx-Ub-VS probe labelling

USP34, sequence (Q70CQ2 whole entry, the tested form may be a part): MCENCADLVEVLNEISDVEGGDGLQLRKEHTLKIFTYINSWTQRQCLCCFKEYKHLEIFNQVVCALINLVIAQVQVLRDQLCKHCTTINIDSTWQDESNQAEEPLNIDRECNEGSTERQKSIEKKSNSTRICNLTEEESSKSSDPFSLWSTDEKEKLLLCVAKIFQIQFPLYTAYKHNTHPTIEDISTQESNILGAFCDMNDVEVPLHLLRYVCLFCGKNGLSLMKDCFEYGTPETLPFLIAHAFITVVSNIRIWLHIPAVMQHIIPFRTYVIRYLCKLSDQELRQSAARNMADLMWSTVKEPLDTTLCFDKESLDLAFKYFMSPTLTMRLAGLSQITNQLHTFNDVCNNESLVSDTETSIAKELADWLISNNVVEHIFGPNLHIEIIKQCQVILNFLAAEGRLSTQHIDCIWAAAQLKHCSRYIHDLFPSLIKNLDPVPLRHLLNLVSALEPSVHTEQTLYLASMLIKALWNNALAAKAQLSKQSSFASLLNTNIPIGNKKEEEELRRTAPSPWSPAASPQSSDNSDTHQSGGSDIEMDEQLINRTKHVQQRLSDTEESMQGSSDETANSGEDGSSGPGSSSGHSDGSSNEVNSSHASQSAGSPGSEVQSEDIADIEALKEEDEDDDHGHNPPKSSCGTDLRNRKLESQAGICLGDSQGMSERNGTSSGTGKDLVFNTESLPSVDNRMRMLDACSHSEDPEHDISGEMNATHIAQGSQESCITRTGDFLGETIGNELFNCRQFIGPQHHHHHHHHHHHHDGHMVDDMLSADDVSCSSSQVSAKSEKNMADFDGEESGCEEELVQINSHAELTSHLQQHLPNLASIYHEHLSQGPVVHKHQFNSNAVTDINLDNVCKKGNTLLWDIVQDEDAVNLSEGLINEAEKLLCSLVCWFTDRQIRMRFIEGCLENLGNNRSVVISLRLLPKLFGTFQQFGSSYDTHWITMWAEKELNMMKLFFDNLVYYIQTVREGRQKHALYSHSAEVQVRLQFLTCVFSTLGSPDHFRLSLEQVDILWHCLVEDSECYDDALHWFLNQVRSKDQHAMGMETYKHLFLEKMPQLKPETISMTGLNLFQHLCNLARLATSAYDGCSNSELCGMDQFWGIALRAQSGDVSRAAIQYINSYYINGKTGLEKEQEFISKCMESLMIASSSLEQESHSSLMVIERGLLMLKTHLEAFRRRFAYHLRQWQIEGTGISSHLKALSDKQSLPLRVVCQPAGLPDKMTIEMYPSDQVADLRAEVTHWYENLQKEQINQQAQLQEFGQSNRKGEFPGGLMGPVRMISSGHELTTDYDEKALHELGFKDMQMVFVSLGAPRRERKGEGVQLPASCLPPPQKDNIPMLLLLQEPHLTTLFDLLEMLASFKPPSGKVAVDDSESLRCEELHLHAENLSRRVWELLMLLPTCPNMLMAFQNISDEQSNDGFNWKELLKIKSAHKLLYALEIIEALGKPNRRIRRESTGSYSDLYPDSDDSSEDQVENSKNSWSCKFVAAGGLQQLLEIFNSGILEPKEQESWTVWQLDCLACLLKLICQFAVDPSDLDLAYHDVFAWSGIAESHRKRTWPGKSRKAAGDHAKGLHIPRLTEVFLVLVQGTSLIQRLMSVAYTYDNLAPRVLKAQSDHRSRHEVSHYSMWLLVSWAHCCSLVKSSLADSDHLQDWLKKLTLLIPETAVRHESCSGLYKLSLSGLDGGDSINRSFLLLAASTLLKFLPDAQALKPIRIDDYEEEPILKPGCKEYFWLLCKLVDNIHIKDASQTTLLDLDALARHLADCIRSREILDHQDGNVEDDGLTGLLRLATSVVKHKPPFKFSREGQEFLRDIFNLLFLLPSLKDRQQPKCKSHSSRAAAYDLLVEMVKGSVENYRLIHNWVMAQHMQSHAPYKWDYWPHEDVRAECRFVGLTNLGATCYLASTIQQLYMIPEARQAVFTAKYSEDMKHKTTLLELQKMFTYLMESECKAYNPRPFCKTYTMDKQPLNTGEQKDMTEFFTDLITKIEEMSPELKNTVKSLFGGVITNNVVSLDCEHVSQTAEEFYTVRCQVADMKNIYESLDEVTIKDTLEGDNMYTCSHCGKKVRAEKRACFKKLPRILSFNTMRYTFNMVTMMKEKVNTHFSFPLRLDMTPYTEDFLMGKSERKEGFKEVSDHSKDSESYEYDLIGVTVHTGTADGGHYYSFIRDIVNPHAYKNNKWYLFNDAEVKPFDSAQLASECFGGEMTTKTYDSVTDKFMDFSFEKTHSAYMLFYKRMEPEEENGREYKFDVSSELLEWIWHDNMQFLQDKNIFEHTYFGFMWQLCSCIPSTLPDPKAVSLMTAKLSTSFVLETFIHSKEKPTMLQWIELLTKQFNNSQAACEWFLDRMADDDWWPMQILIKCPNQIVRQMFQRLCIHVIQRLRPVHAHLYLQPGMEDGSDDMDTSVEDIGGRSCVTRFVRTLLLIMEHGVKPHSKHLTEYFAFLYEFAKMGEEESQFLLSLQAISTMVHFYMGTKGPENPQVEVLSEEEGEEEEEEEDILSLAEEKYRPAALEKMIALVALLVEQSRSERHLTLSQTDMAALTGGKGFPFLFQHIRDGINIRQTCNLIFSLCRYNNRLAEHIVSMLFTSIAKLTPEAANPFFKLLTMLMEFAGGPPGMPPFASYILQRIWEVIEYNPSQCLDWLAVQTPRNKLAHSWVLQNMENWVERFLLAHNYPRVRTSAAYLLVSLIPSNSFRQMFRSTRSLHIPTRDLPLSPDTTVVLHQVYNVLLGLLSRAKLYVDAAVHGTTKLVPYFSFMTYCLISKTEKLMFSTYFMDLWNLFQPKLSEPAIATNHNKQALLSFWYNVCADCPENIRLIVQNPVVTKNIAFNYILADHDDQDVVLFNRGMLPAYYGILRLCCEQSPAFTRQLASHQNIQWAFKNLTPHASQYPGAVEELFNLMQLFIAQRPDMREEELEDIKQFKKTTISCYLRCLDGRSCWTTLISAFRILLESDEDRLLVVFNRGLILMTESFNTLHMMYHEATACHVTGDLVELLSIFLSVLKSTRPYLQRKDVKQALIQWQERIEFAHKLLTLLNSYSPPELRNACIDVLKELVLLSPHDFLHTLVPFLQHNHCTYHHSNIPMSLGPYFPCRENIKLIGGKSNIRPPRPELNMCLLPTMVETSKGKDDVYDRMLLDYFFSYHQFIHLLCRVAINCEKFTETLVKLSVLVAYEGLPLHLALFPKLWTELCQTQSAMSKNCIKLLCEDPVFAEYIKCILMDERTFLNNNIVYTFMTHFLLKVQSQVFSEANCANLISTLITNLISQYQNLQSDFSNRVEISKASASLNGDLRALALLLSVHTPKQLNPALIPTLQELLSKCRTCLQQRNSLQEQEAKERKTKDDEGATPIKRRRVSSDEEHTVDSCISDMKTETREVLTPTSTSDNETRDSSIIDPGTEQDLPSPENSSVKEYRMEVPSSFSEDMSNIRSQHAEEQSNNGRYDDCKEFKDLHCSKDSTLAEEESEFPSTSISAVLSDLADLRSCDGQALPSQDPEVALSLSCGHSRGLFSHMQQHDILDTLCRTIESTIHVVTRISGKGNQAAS

O=C(CCl)Nc1ccc(Cl)c(F)c1
inactive: USP34 -0.317 | USP36 -0.136 | USP38 -0.0529 | USP39 4.5e-05 | USP4 -0.159
